Test results as given in the supplement of paper PMC10127200.
Structures can show the parent of a compound that is named as a salt.

Legend:
Assay in all cases: Euclidean distance of Cell Painting phenotypic profile (signed KS, 77 features) to DMSO centroid (dimensionless distance); higher = stronger phenotypic change vs DMSO (phenoactivity)
Settings in all cases: 48 h; 5 or 10 uM (library dependent)
786-O = tested on: 786-O
Outline: (§1)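 Stained cells were imaged confocally at 20X with 9 fields per well, after 48 h of exposure to library compounds at 10 or 5 uM (set by library; 0.1% DMSO final). The cells were five cancer lines and a healthy fibroblast line. From the images, Harmony extracted 77 features, each expressed as a signed Kolmogorov-Smirnov statistic relative to same-plate vehicle wells. Phenoactivity is measured as Euclidean distance to the median vehicle profile, using plate-position-corrected, correlation-weighted profiles averaged across replicates at the top dose.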

A549 = tested on: A549
Outline: as §1

DU145 = tested on: DU145
Outline: as §1

FB = tested on: FB
Outline: as §1

HEPG2 = tested on: HEPG2
Outline: as §1

OVCAR4 = tested on: OVCAR4
Outline: as §1

| SMILES | Euclidean distance (786-O) | Euclidean distance (A549) | Euclidean distance (DU145) | Euclidean distance (FB) | Euclidean distance (HEPG2) | Euclidean distance (OVCAR4) |
| --- | --- | --- | --- | --- | --- | --- |
| NC[C@H](CC(=O)O)c1ccc(Cl)cc1 [(R)-baclofen] | 1.58 | 1.05 | 0.675 | 1.01 | 0.87 | 1.1 |
| CO[C@H]1CC[C@@H](O[C@H]2C[C@H]([C@]3(C)CC[C@]4(C[C@H](O)[C@@H](C)[C@@H]([C@@H](C)/C=C(\C)C(=O)[C@H](C)C[C@H](C)C(=O)O)O4)O3)O[C@]3(O[C@@H]([C@H]4O[C@@](O)(CO)[C@H](C)C[C@@H]4C)C[C@@H]3C)[C@@H]2C)O[C@@H]1C [Nanchangmycin] | 3.94 | 1.41 | 2.28 | 4.66 | 3.85 | 1.11 |
| CCCCCCC(=O)O[C@H]1CC[C@H]2[C@@H]3CCC4=CC(=O)CC[C@]4(C)[C@H]3CC[C@]12C [Testosterone Enanthate] | 0.918 | 0.756 | 0.828 | 0.666 | 0.553 | 1.49 |
| CC(NC(C)(C)C)C(=O)c1cccc(Cl)c1 (stereo not given) [Amfebutamone HCl] | 1.4 | 1.06 | 0.536 | 1.05 | 0.846 | 1.45 |
| CCC1=C[C@H]2CN3CCc4c([nH]c5ccccc45)[C@](C(=O)OC)(C2)[C@H]13 [Catharanthine] | 1.45 | 1.4 | 0.692 | 1.02 | 0.581 | 1.41 |
| C/C(=C\c1csc(C)n1)[C@@H]1C[C@@H]2O[C@]2(C)CCC[C@H](C)[C@H](O)[C@@H](C)C(=O)C(C)(C)[C@@H](O)CC(=O)O1 [Epothilone B] | 2.58 | 2.49 | 3.95 | 2.82 | 1.98 | 2.11 |
| CCC(=O)CCCCC[C@@H]1NC(=O)[C@H]2CCCCN2C(=O)[C@H]([C@@H](C)CC)NC(=O)[C@H](Cc2cn(OC)c3ccccc23)NC1=O [Apicidin] | 3.74 | 3.31 | 1.07 | 2.16 | 1.52 | 1.84 |
| CN1CCC(C(=O)c2cccc(NC(=O)c3c(F)cc(F)cc3F)n2)CC1 [Lasmiditan succinate] | 1.46 | 0.669 | 1.83 | 0.918 | 0.782 | 1.39 |
| Fc1cc(F)c2c(c1)[C@H]1C=CC[C@H]1C(c1cccnc1)N2 (stereo not given in full) [Golgicide A] | 0.733 | 0.432 | 0.82 | 1.04 | 0.802 | 0.985 |
| [O-][n+]1ccccc1[S-].[O-][n+]1ccccc1[S-].[Zn+2] [Zinc Pyrithione] | 6.27 | 4.94 | 7.6 | 6.01 | 5.34 | 6.33 |
| c1ccc2c(c1)Sc1ccccc1N2CC1CN2CCC1CC2 (stereo not given) [Mequitazine] | 2.14 | 1.44 | 1.35 | 2.64 | 2.43 | 1.19 |
| Cn1cc(C2=C(c3cn(C4CCN(Cc5ccccn5)CC4)c4ccccc34)C(=O)NC2=O)c2ccccc21 | 1.96 | 3.16 | 1.32 | 0.965 | 0.683 | 1.79 |
| Cc1ncc(CNC(=O)N(CCCl)N=O)c(N)n1 [Nimustine Hydrochloride] | 1.62 | 0.894 | 0.692 | 0.831 | 0.722 | 0.918 |
| NCCCNCCSP(=O)(O)O [Amifostine] | 2.98 | 1.18 | 1.66 | 1.8 | 1.22 | 1.31 |
| COc1cc2c(cc1OC)C1CC(=O)C(CC(C)C)CN1CC2 (stereo not given) [Tetrabenazine (Xenazine)] | 0.961 | 1.86 | 0.948 | 1.12 | 1.74 | 1.45 |
| O=P1(NCCCl)OCCCN1CCCl (stereo not given) [Ifosfamide] | 0.866 | 0.788 | 1.12 | 0.925 | 1.13 | 1.39 |
| CNCC(=O)c1ccc(O)c(O)c1 [Adrenalone HCl] | 1.06 | 0.418 | 1.18 | 1.16 | 0.892 | 0.981 |
| CN(C)C(=O)Oc1cccc([N+](C)(C)C)c1 [Neostigmine Bromide] | 1.45 | 0.931 | 0.914 | 0.963 | 0.858 | 1.53 |
| C=CN1CCCC1=O.II [Povidone iodine] | 0.772 | 0.725 | 0.784 | 1.19 | 1.94 | 1.05 |
| NC(=O)CN1CCCC1=O [Piracetam] | 1.42 | 0.813 | 0.735 | 1.08 | 0.792 | 1.01 |
| CCOC(=O)Nc1ccc(NCc2ccc(F)cc2)cc1N [Retigabine 2HCl] | 0.771 | 1.35 | 0.995 | 0.958 | 0.601 | 0.882 |
| Cc1cc(O)ccc1Cl [Chlorocresol] | 0.894 | 0.612 | 0.527 | 0.762 | 0.668 | 1.1 |
| O=c1[nH]c2ccc(Cl)cc2c(N[C@@H]2CN3CCC2CC3)c1-c1nc2ccccc2[nH]1 | 4.06 | 4.17 | 3.75 | 3.55 | 3.51 | 4.86 |
| S=C=NCc1ccccc1 [Benzyl isothiocyanate] | 4.42 | 2.5 | 3.41 | 2.02 | 3.28 | 1.82 |
| Cc1sc2c(c1C)C(c1ccc(Cl)cc1)=N[C@@H](CC(=O)OC(C)(C)C)c1nnc(C)n1-2 | 3.44 | 2.14 | 2.03 | 3.52 | 1.96 | 1.96 |
